According to the supplement of paper PMC11732987, “Enantioselective OTUD7B fragment discovery through chemoproteomics screening and high-throughput optimisation” (Communications Chemistry, 2025):

How the values were obtained:
Experiment in all cases: log2 ratio of Biotin-Ahx-Ub-VS probe labelling (fragment/DMSO); higher = less target engagement (more negative = stronger competition), active = hit call of the paper (q ≤ 0.05, log2 ratio ≤ -1)
Settings in all cases: compound concentration: 200 uM; treatment time: 3 h
OTUD6B = target: T1, OTUD6B (UniProt Q8N6M0)
T1 sequence (whole entry): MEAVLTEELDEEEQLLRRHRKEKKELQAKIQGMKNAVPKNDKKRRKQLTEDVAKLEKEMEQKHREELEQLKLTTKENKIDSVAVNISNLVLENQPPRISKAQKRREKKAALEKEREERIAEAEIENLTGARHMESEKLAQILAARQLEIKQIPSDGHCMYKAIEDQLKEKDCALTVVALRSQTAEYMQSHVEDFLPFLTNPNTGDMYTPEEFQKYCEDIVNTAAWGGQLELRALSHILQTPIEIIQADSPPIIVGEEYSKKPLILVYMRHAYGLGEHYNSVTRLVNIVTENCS
Outline: (§1)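 HEK293T lysate (495 µg per sample, in Tris/CHAPS/IGEPAL buffer with protease inhibitors) was exposed in triplicate for 3 h to fragment at 200 µM or to vehicle, then to Biotin-Ahx-Ub-VS at 0.5 µM final for 1 h. Labelled DUBs were enriched on NeutrAvidin, digested with LysC and trypsin, and analysed by diaPASEF LC-MS/MS. Spectronaut label-free quantities were normalised to the global median, and values are average log2 ratios of fragment over vehicle from an unpaired t-test. Only proteins with ≥2 unique peptides were used.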

OTUD7B = target: T2, OTUD7B (UniProt Q6GQQ9)
T2 sequence (whole entry): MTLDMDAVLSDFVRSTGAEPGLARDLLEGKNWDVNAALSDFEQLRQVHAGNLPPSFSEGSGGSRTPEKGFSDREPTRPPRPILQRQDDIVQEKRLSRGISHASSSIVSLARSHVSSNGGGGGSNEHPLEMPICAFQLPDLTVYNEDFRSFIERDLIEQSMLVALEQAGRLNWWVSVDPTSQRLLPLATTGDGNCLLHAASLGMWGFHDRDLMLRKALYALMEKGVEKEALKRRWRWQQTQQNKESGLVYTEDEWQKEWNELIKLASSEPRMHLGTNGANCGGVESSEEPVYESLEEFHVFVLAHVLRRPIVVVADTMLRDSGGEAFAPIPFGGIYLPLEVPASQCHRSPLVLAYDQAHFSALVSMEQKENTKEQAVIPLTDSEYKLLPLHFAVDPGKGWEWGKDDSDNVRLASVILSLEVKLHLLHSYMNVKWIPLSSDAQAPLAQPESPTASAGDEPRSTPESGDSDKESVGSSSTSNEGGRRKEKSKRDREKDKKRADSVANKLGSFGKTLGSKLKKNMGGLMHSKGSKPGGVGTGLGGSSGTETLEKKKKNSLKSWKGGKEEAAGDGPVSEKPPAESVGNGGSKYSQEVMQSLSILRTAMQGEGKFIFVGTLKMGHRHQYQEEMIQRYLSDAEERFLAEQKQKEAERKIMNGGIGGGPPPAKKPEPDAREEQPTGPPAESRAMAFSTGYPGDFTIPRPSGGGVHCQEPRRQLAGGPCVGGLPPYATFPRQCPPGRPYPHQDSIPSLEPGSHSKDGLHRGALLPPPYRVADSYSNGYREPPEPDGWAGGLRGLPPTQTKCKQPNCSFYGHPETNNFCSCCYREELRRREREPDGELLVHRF
Outline: as §1

PRPF8 = PRPF8 (UniProt Q6P2Q9)
Outline: as §1

PSMD7 = target: T3, PSMD7 (UniProt P51665)
T3 sequence (whole entry): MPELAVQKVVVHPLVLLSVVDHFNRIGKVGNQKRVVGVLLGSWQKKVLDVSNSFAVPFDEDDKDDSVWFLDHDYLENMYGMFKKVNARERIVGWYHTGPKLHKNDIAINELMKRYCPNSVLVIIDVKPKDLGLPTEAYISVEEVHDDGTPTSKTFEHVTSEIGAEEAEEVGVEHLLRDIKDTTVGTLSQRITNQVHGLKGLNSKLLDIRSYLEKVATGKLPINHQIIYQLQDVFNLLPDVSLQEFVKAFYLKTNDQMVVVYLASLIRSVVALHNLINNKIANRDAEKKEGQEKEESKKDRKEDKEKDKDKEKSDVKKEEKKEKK
Outline: as §1

UCHL1 = UCHL1 (UniProt P09936)
Outline: as §1

UCHL3 = target: T4, UCHL3 (UniProt P15374)
T4 sequence (whole entry): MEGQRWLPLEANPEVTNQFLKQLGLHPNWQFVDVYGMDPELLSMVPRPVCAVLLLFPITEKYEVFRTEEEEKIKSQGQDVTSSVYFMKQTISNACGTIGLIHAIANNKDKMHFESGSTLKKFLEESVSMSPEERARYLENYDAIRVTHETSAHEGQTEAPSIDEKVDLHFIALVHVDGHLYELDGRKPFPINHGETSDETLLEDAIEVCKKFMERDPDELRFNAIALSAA
Outline: as §1

UCHL5 = target: T5, UCHL5 (UniProt Q9Y5K5)
T5 sequence (whole entry): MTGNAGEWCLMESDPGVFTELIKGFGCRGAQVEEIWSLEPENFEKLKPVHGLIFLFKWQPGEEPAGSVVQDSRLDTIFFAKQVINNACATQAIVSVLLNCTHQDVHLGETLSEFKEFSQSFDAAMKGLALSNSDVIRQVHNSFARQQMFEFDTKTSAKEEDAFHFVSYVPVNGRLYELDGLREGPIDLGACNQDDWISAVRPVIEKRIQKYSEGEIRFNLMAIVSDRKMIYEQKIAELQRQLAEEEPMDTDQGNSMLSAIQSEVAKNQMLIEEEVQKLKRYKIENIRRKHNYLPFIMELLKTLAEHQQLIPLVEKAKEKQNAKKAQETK
Outline: as §1

USP10 = USP10 (UniProt Q14694)
Outline: as §1

USP15 = target: T6, USP15 (UniProt Q9Y4E8)
T6 sequence (whole entry): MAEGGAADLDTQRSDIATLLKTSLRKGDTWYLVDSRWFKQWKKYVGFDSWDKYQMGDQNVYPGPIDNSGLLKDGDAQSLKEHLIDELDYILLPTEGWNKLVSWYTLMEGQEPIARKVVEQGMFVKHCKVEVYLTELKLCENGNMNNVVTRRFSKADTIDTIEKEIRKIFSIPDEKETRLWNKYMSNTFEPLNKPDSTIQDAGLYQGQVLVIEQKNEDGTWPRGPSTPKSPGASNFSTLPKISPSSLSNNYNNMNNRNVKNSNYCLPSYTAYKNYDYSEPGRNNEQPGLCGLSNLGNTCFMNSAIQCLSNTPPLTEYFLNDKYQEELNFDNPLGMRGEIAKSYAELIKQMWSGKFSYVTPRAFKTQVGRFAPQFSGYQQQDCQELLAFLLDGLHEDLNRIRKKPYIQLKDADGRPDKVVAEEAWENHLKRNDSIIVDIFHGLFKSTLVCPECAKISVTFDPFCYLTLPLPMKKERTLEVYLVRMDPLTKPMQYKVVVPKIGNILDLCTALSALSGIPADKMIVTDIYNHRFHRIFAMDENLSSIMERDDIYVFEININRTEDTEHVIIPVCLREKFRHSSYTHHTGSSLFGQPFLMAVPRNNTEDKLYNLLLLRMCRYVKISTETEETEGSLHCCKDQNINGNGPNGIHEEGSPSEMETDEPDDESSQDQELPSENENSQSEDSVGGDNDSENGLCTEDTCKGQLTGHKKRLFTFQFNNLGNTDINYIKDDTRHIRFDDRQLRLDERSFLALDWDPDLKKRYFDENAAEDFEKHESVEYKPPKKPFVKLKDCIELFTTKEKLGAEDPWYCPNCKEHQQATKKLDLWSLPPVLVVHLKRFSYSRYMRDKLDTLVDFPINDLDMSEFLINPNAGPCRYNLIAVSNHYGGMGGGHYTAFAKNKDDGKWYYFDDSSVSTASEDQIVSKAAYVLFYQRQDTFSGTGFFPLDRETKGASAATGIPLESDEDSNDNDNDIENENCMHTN
Outline: as §1

USP16 = USP16 (UniProt Q9Y5T5)
Outline: as §1

Measured: log2 ratio of Biotin-Ahx-Ub-VS probe labelling

USP16, sequence (Q9Y5T5 whole entry, looked up): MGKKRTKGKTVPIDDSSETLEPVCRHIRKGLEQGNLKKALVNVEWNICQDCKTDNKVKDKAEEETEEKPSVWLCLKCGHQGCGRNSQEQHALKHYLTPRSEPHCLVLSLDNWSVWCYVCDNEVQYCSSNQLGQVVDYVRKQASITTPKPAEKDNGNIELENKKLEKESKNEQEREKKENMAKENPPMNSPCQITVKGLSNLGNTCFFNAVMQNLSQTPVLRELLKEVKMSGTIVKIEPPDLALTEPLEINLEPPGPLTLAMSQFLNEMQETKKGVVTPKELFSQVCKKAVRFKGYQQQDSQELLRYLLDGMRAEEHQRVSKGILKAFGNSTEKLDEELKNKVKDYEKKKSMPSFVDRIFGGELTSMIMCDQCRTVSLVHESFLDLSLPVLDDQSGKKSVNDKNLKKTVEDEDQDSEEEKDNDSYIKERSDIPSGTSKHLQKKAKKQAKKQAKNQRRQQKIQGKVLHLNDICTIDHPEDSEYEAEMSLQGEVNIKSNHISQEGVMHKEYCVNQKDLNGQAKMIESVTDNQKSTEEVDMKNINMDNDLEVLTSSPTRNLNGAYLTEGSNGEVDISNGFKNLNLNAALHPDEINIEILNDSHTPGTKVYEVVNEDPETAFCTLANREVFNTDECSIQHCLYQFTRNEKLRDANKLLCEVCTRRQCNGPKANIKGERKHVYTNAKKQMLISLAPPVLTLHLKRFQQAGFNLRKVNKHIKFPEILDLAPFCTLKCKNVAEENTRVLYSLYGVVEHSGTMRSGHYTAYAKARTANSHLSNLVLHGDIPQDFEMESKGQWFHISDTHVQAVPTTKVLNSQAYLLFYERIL
UCHL1, sequence (P09936 whole entry, looked up): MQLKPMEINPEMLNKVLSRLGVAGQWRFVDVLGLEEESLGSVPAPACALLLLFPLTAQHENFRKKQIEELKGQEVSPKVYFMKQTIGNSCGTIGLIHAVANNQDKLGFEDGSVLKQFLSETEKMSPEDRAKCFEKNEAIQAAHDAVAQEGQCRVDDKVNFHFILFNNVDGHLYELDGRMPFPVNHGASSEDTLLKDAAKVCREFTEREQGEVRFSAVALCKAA
USP10, sequence (Q14694 whole entry): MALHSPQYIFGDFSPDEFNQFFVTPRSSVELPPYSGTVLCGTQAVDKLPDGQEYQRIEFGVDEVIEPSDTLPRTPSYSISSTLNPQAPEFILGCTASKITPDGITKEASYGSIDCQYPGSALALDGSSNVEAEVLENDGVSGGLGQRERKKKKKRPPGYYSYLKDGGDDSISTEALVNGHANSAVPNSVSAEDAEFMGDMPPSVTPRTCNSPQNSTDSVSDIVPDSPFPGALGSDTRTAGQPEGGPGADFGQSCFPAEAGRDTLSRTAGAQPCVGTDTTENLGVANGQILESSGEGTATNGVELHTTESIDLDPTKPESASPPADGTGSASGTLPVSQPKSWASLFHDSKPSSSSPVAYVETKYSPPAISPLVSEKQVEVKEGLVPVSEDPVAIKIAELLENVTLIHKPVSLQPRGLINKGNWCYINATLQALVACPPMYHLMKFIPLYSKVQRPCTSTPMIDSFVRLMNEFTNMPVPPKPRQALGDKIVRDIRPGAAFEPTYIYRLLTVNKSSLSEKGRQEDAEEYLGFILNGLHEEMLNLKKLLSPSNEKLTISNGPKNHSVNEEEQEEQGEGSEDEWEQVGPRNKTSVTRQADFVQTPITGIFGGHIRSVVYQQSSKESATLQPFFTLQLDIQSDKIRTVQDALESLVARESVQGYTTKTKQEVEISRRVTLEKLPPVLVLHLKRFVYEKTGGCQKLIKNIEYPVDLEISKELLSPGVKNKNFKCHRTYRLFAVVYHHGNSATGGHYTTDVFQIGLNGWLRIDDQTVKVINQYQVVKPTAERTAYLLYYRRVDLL

Cc1c(NC(=O)CCl)c(=O)n(-c2ccccc2)n1C
inactive: OTUD6B -0.0267 | OTUD7B -0.0828 | PRPF8 0.192 | PSMD7 -0.0588 | UCHL3 0.0974 | UCHL5 -0.143 | USP10 -0.099 | USP15 -0.102 | USP16 -0.462
active: UCHL1 -1.04
